Results filed as inconclusive are left out. Calls of active or inactive are those of the source. Calls follow the shape of the dose curve; as a rule, active = well fitted curve in the direction sought with a large enough effect; inconclusive = small, poorly fitted or top-dose-only effect, or another doubt; inactive = no such curve, though single readings can be large; an effect the other way counts as inactive or inconclusive.
Experiments:
[1] = qHTS assay for measurement of the activity of small molecule inhibitors on Zika virus induced Caspase-3 activity in human astrocytoma cells (AID 1224859)
In short: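 Human SNB-19 astrocytoma cells in RPMI 1640 with 10% FBS receive compound one hour ahead of Zika virus at 2 FFU/cell. After 6 h infection, caspase-3/7 activity is detected by Caspase-Glo luminescence.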

[2] = qHTS assay to identify small molecule inhibitors of chordoma cells - UCH-1 (AID 1259355); also: nearly all actives have a fitted effect of over 55% in size
In short: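 Cells (800/well) were seeded and left overnight at 37 C, 5% CO2, then treated with drugs at 15 concentrations plus a combination mix of auranofin, camptothecin, doxorubicin, rubitecan and topotecan. Viability after 48hr was read by CellTiter-Glo luminescence.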

[3] = qHTS assay to identify small molecule inhibitors of chordoma cells - UCH-2 (AID 1259356); also: series mostly up to about 46 µM
[4] = P-glycoprotein substrates identified in KB-8-5-11 adenocarcinoma cell line, qHTS therapeutic library screen (AID 1346987); also: series mostly up to about 44 µM; nearly all actives have a fitted effect of over 65% in size
In short: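 KB-8-5-11: colchicine-selected sub-line of KB-3-1 over-expressing P-gp; assay medium lacked colchicine. 72 h drug exposure at 37 degree C, CellTiter-Glo.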

[5] = NS1 protein of Zika virus - qHTS assay to identify small molecule inhibitors in human HEK 293 cells (AID 1347053); also: series mostly up to about 46 µM; nearly all actives have a fitted effect of over 55% in size
In short: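 HEK 293; 20 h pre-culture, 37 C/5% CO2; cpd 1 h pre-infection; ZIKV MR766, MOI = 0.5, 24 h, 37 C; TR-FRET NS1 readout (two anti-NS1 Abs); norm. to no-virus vs infected.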

[6] = qHTS of pediatric cancer cell lines to identify multiple opportunities for drug repurposing: Primary screen for TC32 cells (AID 1347089); also: nearly all actives have a fitted effect of over 60% in size
In short: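 A viability screen of TC32 cells was run over 48 h, with primary MIPE doses spanning 0.78 nM–46 µM and NPC doses 0.59 nM–46 µM. ATP luminescence (CellTiter-Glo) served as the read-out.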

[7] = qHTS of pediatric cancer cell lines to identify multiple opportunities for drug repurposing: Primary screen for DAOY cells (AID 1347090); also: series mostly up to about 46 µM; nearly all actives have a fitted effect of over 55% in size
In short: (§1)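 Viability measured as metabolically active cells via CellTiter-Glo luminescence following 48 hours of compound exposure, 11-point dilutions in confirmatory testing. 500-1,000 cells/well plated 5 hours before dosing; controls were DMSO and 2.3 µM bortezomib.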

[8] = qHTS of pediatric cancer cell lines to identify multiple opportunities for drug repurposing: Primary screen for SJ-GBM2 cells (AID 1347091)
In short: as §1

[9] = qHTS of pediatric cancer cell lines to identify multiple opportunities for drug repurposing: Primary screen for A673 cells (AID 1347092); also: nearly all actives have a fitted effect of over 45% in size
In short: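 Titration-based qHTS on A673 cells: MIPE compounds spanned 11 points (0.78 nM to 46 µM final), NPC compounds 8 points (0.59 nM to 46 µM final). Viability after 48 h was measured by ATP luminescence.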

[10] = qHTS of pediatric cancer cell lines to identify multiple opportunities for drug repurposing: Primary screen for SK-N-MC cells (AID 1347093); also: series mostly up to about 46 µM
In short: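 Metabolically active cells were quantified by ATP-dependent luminescence (CellTiter-Glo, 15 min at room temperature) following 48 h treatment. Cells had been plated at 500-1,000 per well and settled for 5 h beforehand.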

[11] = qHTS of pediatric cancer cell lines to identify multiple opportunities for drug repurposing: Primary screen for BT-37 cells (AID 1347094); also: series mostly up to about 57 µM
In short: (§2)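 Viability was measured as metabolically active cells after 48 hours of treatment, read by CellTiter-Glo luminescence. Compounds were tested at multiple final concentrations, giving concentration-response curves.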

[12] = qHTS of pediatric cancer cell lines to identify multiple opportunities for drug repurposing: Primary screen for NB-EBc1 cells (AID 1347095)
In short: as §2

Measured: Potency

NC(=O)c1ccccc1O
inactive: all assays above

C[C@@H](O)[C@H]1C(=O)N2C(C(=O)O)=C([C@H]3CCCO3)S[C@H]12
inactive: all assays above

CCOC(=O)c1ccc(N)cc1
inactive: all assays above

NS(=O)(=O)c1ccc(Cl)c(S(N)(=O)=O)c1
inactive: all assays above

CC(=O)Nc1ccc(S(=O)(=O)Nc2ccc([N+](=O)[O-])cc2)cc1
inactive: all assays above

Cc1cc(NS(=O)(=O)c2ccc(N)cc2)nc(C)n1
inactive: all assays above

CC(=O)NC(=O)c1ccccc1O
inactive: all assays above

OC1C(O)C(O)C(O)C(O)C1O (stereo unspecified)
inactive: all assays above

C#C[C@]1(OC(C)=O)CC[C@H]2[C@@H]3CCC4=C/C(=N/O)CC[C@@H]4[C@H]3CC[C@@]21CC
inactive: [1] | [2] | [3]

CC(O)Cn1cnc2c1c(=O)n(C)c(=O)n2C (stereo unspecified)
inactive: all assays above
